Laboratory results as given in ChEMBL document CHEMBL3988442, “University of Dundee, Small-Polar-MMV Screening Library” (2021).
Among all 69,000 compounds or so, about 950 (1.4%) showed an effect of 50% or more. The sample holds strong results, similar compounds and a random draw of the others, so the mix is not that of the screen.

tested on: Mycobacterium tuberculosis; experiment: Cornell M. t heat shock assay; format: functional, organism-based; design: dose or concentration left out as unconfirmed; note: in the data most compounds retested in dose-response had high values

SMILES | Percent Effect [%]
CN(C)CCN1CCCC12CCN(C(=O)c1ccncc1)CC2.O=C(O)C(F)(F)F.O=C(O)C(F)(F)F | 6.106
CCc1cnc(N2CCC3(CC(=O)N(Cc4csc(C)n4)C3)C2)nc1.O=C(O)C(F)(F)F (stereo not given) | 1.546
O=C(NC1CC1)[C@@]12CCO[C@@H]1CCN(Cc1ccc3c(c1)OCO3)C2.O=C(O)C(F)(F)F | 3.117
COc1ccc2c(c1)CN(Cc1nc3ccsc3c(=O)[nH]1)CC2 | 63.99
COc1cccc(CNC2CCCOc3cc(C)ccc32)n1 (stereo not given) | -23.35
O=C(O)C(F)(F)F.O=C(c1ccco1)N1CC[C@@H]2CN(C3CCOCC3)CCO[C@@H]2C1 | 13.99
Cc1cnc(NC(=O)c2cccc(CN(C)Cc3ccno3)c2)s1 | 6.699
Cc1csc(NC(=O)Cn2nc(C)ccc2=O)n1 | -1.06
CCc1ccc(CN2CCN(c3ccc(Cl)nn3)CC2)nc1 | 15.06
CO[C@H]1CN(C(=O)c2ccccn2)[C@@H]2CCCO[C@H]12.O=C(O)C(F)(F)F | 0.07759
COc1cc(Cl)cc(CN2CCCC(N3CCOCC3)C2)c1OC (stereo not given) | 2.91
Cc1oncc1C(=O)N[C@@H]1CN(Cc2ccoc2)C[C@@H]2CCCO[C@@H]21.O=C(O)C(F)(F)F | 44.61
COCC1CC2(CCN(c3ccc(C)nn3)CC2)CN1C(C)C.O=C(O)C(F)(F)F (stereo not given) | -4.94
OC1(CN2CCCCC2)CCN(Cc2c[nH]c(CC3CCCC3)n2)C1 (stereo not given) | 56.92
NC(=O)N1CCCC(C(=O)NCc2ccccc2OC(F)(F)F)C1 (stereo not given) | 35.38
CC(N)Cc1ccccc1Sc1ccc(O)cc1.CC(N)Cc1ccccc1Sc1ccc(O)cc1.O=C(O)C(=O)O (stereo not given) | 54.17
CCN1C(=O)C2(CCN(CCN(C)C)CC2)c2ccccc21.O=C(O)C(F)(F)F.O=C(O)C(F)(F)F | -13.81
C[C@H]1CN2C[C@H](O)CC2CN1Cc1ccc2nccnc2c1.Cl (stereo not given in full) | 2.113
CCOCC(=O)N1CCC2(CC1)CC(c1ccccc1)CO2 (stereo not given) | 16.4
Cc1ccc(Oc2cc(F)ccc2O[C@@H]2CCC[C@@H](N)[C@H]2O)cc1 | 103.2

SMILES | Percent Effect [%]
O=C(C1CCC1)N1C[C@@H]2CN(Cc3ccncc3)C(=O)[C@@H]2C1.O=C(O)C(F)(F)F | 6.384
CC(C)n1cnnc1CN(C)Cc1cnc(-c2ccccn2)nc1 | 32.7
CCCC(=O)NC1CCc2c(ccc(=O)n2Cc2csc(C)n2)C1.O=C(O)C(F)(F)F (stereo not given) | 46.41
N#Cc1ccc(N2CCC3(CC2)CC(N2CCOCC2)CO3)cc1.O=C(O)C(F)(F)F (stereo not given) | 25.96
CCC(CC)C(=O)N1CCOC2(COCCN(CC(=O)NC)C2)C1.O=C(O)C(F)(F)F (stereo not given) | -7.076
CN(C)c1ncc(-c2cccc(C(N)=O)c2)c(C2CNCCO2)n1.Cl (stereo not given) | -21.53
NCC(c1ccc(Cl)cc1)N1CCc2sccc2C1 (stereo not given) | 22.77
Cc1cc(C(F)(F)F)nc(CCNC(C)Cn2ccnc2)n1 (stereo not given) | 103.9
CCN(Cc1ccc(C(C)=O)cc1)CC1CCOCC1 | 5.377
Cc1cccc2c1OCCC2NCc1c(C)nn(C)c1N(C)C (stereo not given) | -4.09
O=C(CCC1CCCO1)NCCCO (stereo not given) | -7.133
CC1(C)CN(Cc2c[nH]c(CC3CCCC3)n2)CC[C@]1(C)O | 10.2
COc1ccc2[nH]cc(C(=O)CNc3nccs3)c2c1.I | 0.8623
Cc1ccc2c(n1)N(CCn1cccn1)CCN(C1CCOCC1)C2.O=C(O)C(F)(F)F.O=C(O)C(F)(F)F | -10.35
COc1ncccc1C(=O)N1CC[C@H]2C[C@H](c3nnc(C)[nH]3)O[C@@H]2C1.O=C(O)C(F)(F)F | -43.18
CCCc1cc(=O)[nH]c(SCc2ccccn2)n1 | 69.86
Cc1nn(C)c2nc(-c3ccccn3)nc(NCCCOC(C)C)c12 | 98.39
Cc1nc(CN2CCOCC3(CCN(c4ccccn4)C3)C2)cs1.O=C(O)C(F)(F)F.O=C(O)C(F)(F)F (stereo not given) | -41.64
Cn1ccc(C(=O)N2CCCC(c3cc(O)n(C)n3)C2)n1 (stereo not given) | -7.619
CN1CC(=O)N(c2cccc(F)c2)CC12CCN(Cc1cnn(C)c1)C2.O=C(O)C(F)(F)F.O=C(O)C(F)(F)F (stereo not given) | -4.947

SMILES | Percent Effect [%]
CC(=O)N1CCN(c2cc(C3CCNCC3)ccn2)CC1.Cl.Cl | 2.778
COCCNC(=O)CCc1c(C)nn(-c2nc(C)c(C)c(=O)[nH]2)c1C | 37.18
CCc1[nH]c2c(CNc3cnccn3)cc(F)cc2c1C | 27.04
CS(=O)(=O)NC[C@H]1OC[C@@H]2CCN(CCc3ccccc3)C[C@@H]21.O=C(O)C(F)(F)F | -13.26
CCN1CCC2(CC1)CC(NCc1cccs1)c1ccccc1O2.O=C(O)C(F)(F)F.O=C(O)C(F)(F)F (stereo not given) | -24.55
Cc1csc(CN(C)c2cc(C)nc3c(C)c(C)nn23)n1 | 96.63
CCCc1cc(=O)[nH]c(-c2ccccc2CN(C)CCC(C)C)n1 | -7.876
Cc1ncc(CNCCO)c2cc(C(=O)c3ccc(Br)cc3)oc12.Cl | 80.79
CC(C)=CCS(=O)(=O)Cc1nc(C(C)C)no1 | 58.075
Cc1cnc(NC(=O)c2cccc(CN(C)Cc3ncccc3C)c2)s1 | 62.95
Cc1nc(CCN)cc(N2CCC(O)(c3ccc(Cl)cc3)CC2)n1 | -16.16
O=c1[nH]c(N2CCCCC2)nc2c1CCN(Cc1cccnc1)C2 | -9.833
CN(CCCOc1ccccc1)Cc1nc2c(cnn2C)c(=O)[nH]1 | -3.727
Cc1cc(C)n(CC2CCCCN2CC(=O)Nc2nnc(C)s2)n1 (stereo not given) | 10.12
Cc1cncc(C(=O)N2C[C@H]3CCC[C@@]3(COc3ccccn3)C2)c1.O=C(O)C(F)(F)F.O=C(O)C(F)(F)F | -23.58
COc1ccc(CN(C)c2ccc(-c3nccn3C)nn2)cc1OC | 6.196
Cc1csc2ncc(-c3ccnc(N4CCCC[C@@H]4CO)n3)c(=O)n12 | 73.7
Cc1ccc(CN(CCCn2ccnc2)Cc2cc(F)ccc2F)s1.O=C(O)CC(O)(CC(=O)O)C(=O)O | 105.9
CC(C)n1ccnc1CN1CCCN(C(=O)CC2CCCO2)CC1 (stereo not given) | -7.243
NC(=O)N1CC[C@H](O)[C@@H]1Cc1cccnc1.O=C(O)C(F)(F)F | -3.918
